The supplement of paper PMC8975748
Counter-ions that a name gives are not always drawn. ± gives the standard deviation of the averaged measurements.

Legend:
[1] = test system: Saccharomyces cerevisiae BY4741 SeMeCo community; test: mean cell size (pixel area) (pixels); higher = larger cells; details: 10 µM; 24 h; SM minimal medium
How it was run: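 Harmony analysis of automated confocal images of paraformaldehyde-fixed yeast gave the mean cell pixel area per well. The yeast was a Saccharomyces cerevisiae BY4741 community carrying four plasmids, each with a fluorescent marker and each complementing one auxotrophy, incubated for 24 h in SM medium containing drug at a final 10 µM in 384-well plates. Results are averaged over 3 replicates. Same SeMeCo high-content imaging drug screen: Selleck FDA-approved drugs at 10 µM, 24 h in SM medium, 384-well plates, 3 replicates.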

[2] = test system: Saccharomyces cerevisiae BY4741 SeMeCo community; test: z-score of prototroph abundance vs DMSO median; higher = larger share of this subpopulation than in DMSO controls; details: 10 µM; 24 h; SM minimal medium; subpopulation (auxotrophy): Prototroph
How it was run: (§1)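 A community of Saccharomyces cerevisiae BY4741 was built from four plasmids that each restored one auxotrophy and encoded a distinct fluorescent protein. Pre-grown overnight to OD600 1.0 and diluted to 0.3, it was dispensed at 70 µl into 384-well plates acoustically predosed with library drugs for a final 10 µM, and grown 24 h in minimal SM medium. Cells were then paraformaldehyde-fixed and imaged by automated confocal microscopy. Thresholds and autofluorescence correction came from single-auxotroph fluorescent strains, and each subpopulation's abundance was scored as a z-score relative to the vehicle-well median.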

[3] = test system: Saccharomyces cerevisiae BY4741 SeMeCo community; test: z-score of subpopulation abundance vs DMSO median, subpopulation auxotrophic for M; higher = larger share of this subpopulation than in DMSO controls; details: 10 µM; 24 h; SM minimal medium; subpopulation (auxotrophy): M
How it was run: as §1

[4] = test system: Saccharomyces cerevisiae BY4741 SeMeCo community; test: z-score of subpopulation abundance vs DMSO median, subpopulation auxotrophic for L; higher = larger share of this subpopulation than in DMSO controls; details: 10 µM; 24 h; SM minimal medium; subpopulation (auxotrophy): L
How it was run: as §1

[5] = test system: Saccharomyces cerevisiae BY4741 SeMeCo community; test: z-score of subpopulation abundance vs DMSO median, subpopulation auxotrophic for U; higher = larger share of this subpopulation than in DMSO controls; details: 10 µM; 24 h; SM minimal medium; subpopulation (auxotrophy): U
How it was run: as §1

[6] = test system: Saccharomyces cerevisiae BY4741 SeMeCo community; test: z-score of subpopulation abundance vs DMSO median, subpopulation auxotrophic for H; higher = larger share of this subpopulation than in DMSO controls; details: 10 µM; 24 h; SM minimal medium; subpopulation (auxotrophy): H
How it was run: as §1

[7] = test system: Saccharomyces cerevisiae BY4741 SeMeCo community; test: z-score of subpopulation abundance vs DMSO median, subpopulation auxotrophic for LU; higher = larger share of this subpopulation than in DMSO controls; details: 10 µM; 24 h; SM minimal medium; subpopulation (auxotrophy): LU
How it was run: as §1

[8] = test system: Saccharomyces cerevisiae BY4741 SeMeCo community; test: z-score of subpopulation abundance vs DMSO median, subpopulation auxotrophic for LM; higher = larger share of this subpopulation than in DMSO controls; details: 10 µM; 24 h; SM minimal medium; subpopulation (auxotrophy): LM
How it was run: as §1

[9] = test system: Saccharomyces cerevisiae BY4741 SeMeCo community; test: z-score of subpopulation abundance vs DMSO median, subpopulation auxotrophic for HM; higher = larger share of this subpopulation than in DMSO controls; details: 10 µM; 24 h; SM minimal medium; subpopulation (auxotrophy): HM
How it was run: as §1

[10] = test system: Saccharomyces cerevisiae BY4741 SeMeCo community; test: z-score of subpopulation abundance vs DMSO median, subpopulation auxotrophic for HU; higher = larger share of this subpopulation than in DMSO controls; details: 10 µM; 24 h; SM minimal medium; subpopulation (auxotrophy): HU
How it was run: as §1

[11] = test system: Saccharomyces cerevisiae BY4741 SeMeCo community; test: z-score of subpopulation abundance vs DMSO median, subpopulation auxotrophic for UM; higher = larger share of this subpopulation than in DMSO controls; details: 10 µM; 24 h; SM minimal medium; subpopulation (auxotrophy): UM
How it was run: as §1

[12] = test system: Saccharomyces cerevisiae BY4741 SeMeCo community; test: z-score of subpopulation abundance vs DMSO median, subpopulation auxotrophic for HL; higher = larger share of this subpopulation than in DMSO controls; details: 10 µM; 24 h; SM minimal medium; subpopulation (auxotrophy): HL
How it was run: as §1

[13] = test system: Saccharomyces cerevisiae BY4741 SeMeCo community; test: z-score of subpopulation abundance vs DMSO median, subpopulation auxotrophic for HLU; higher = larger share of this subpopulation than in DMSO controls; details: 10 µM; 24 h; SM minimal medium; subpopulation (auxotrophy): HLU
How it was run: as §1

[14] = test system: Saccharomyces cerevisiae BY4741 SeMeCo community; test: z-score of subpopulation abundance vs DMSO median, subpopulation auxotrophic for HLM; higher = larger share of this subpopulation than in DMSO controls; details: 10 µM; 24 h; SM minimal medium; subpopulation (auxotrophy): HLM
How it was run: as §1

[15] = test system: Saccharomyces cerevisiae BY4741 SeMeCo community; test: z-score of subpopulation abundance vs DMSO median, subpopulation auxotrophic for HUM; higher = larger share of this subpopulation than in DMSO controls; details: 10 µM; 24 h; SM minimal medium; subpopulation (auxotrophy): HUM
How it was run: as §1

[16] = test system: Saccharomyces cerevisiae BY4741 SeMeCo community; test: z-score of subpopulation abundance vs DMSO median, subpopulation auxotrophic for LUM; higher = larger share of this subpopulation than in DMSO controls; details: 10 µM; 24 h; SM minimal medium; subpopulation (auxotrophy): LUM
How it was run: as §1

[17] = test system: Saccharomyces cerevisiae BY4741 SeMeCo community; test: z-score of subpopulation abundance vs DMSO median, subpopulation auxotrophic for HLUM; higher = larger share of this subpopulation than in DMSO controls; details: 10 µM; 24 h; SM minimal medium; subpopulation (auxotrophy): HLUM
How it was run: as §1

Structure (SMILES): Clc1ccc(C(Cn2ccnc2)OCc2ccsc2Cl)c(Cl)c1 (stereo unspecified) [Tioconazole]
- mean cell size [1]: 12.1 ± 0.12
- z-score of prototroph abundance [2]: -7.82
- z-score of subpopulation abundance [3]: -0.92
- z-score of subpopulation abundance [4]: -2.45
- z-score of subpopulation abundance [5]: 1.22
- z-score of subpopulation abundance [6]: 19.7
- z-score of subpopulation abundance [7]: -0.51
- z-score of subpopulation abundance [8]: -1.99
- z-score of subpopulation abundance [9]: 3.87
- z-score of subpopulation abundance [10]: 10.2
- z-score of subpopulation abundance [11]: 8.69
- z-score of subpopulation abundance [12]: 6.06
- z-score of subpopulation abundance [13]: 3.35
- z-score of subpopulation abundance [14]: 20
- z-score of subpopulation abundance [15]: 3.39
- z-score of subpopulation abundance [16]: 4.03
- z-score of subpopulation abundance [17]: 15.6

Structure (SMILES): C#C[C@]1(OC(C)=O)CC[C@H]2[C@@H]3CCC4=C[C@@H](OC(C)=O)CC[C@@H]4[C@H]3CC[C@@]21C [Ethynodiol diacetate]
- mean cell size [1]: 12.3 ± 0.37
- z-score of prototroph abundance [2]: 0.6
- z-score of subpopulation abundance [3]: -0.73
- z-score of subpopulation abundance [4]: -0.15
- z-score of subpopulation abundance [5]: -1.03
- z-score of subpopulation abundance [6]: -0.43
- z-score of subpopulation abundance [7]: -0.48
- z-score of subpopulation abundance [8]: 0.57
- z-score of subpopulation abundance [9]: -0.18
- z-score of subpopulation abundance [10]: -0.23
- z-score of subpopulation abundance [11]: -0.32
- z-score of subpopulation abundance [12]: 0.67
- z-score of subpopulation abundance [13]: 0.1
- z-score of subpopulation abundance [14]: -0.54
- z-score of subpopulation abundance [15]: -0.26
- z-score of subpopulation abundance [16]: -0.12
- z-score of subpopulation abundance [17]: 0.38

Structure (SMILES): COc1ccccc1OCC(O)CN1CCN(CC(=O)Nc2c(C)cccc2C)CC1 (stereo unspecified) [Ranolazine]
- mean cell size [1]: 12.5 ± 0.23
- z-score of prototroph abundance [2]: -0.25
- z-score of subpopulation abundance [3]: 0.23
- z-score of subpopulation abundance [4]: 0.18
- z-score of subpopulation abundance [5]: -0.29
- z-score of subpopulation abundance [7]: -0.55
- z-score of subpopulation abundance [8]: 0.68
- z-score of subpopulation abundance [9]: 0.37
- z-score of subpopulation abundance [10]: -0.09
- z-score of subpopulation abundance [11]: 0.37
- z-score of subpopulation abundance [12]: -0.42
- z-score of subpopulation abundance [13]: -0.21
- z-score of subpopulation abundance [14]: 0.19
- z-score of subpopulation abundance [15]: 0.18
- z-score of subpopulation abundance [16]: 0.49
- z-score of subpopulation abundance [17]: 0.5

Structure (SMILES): CCOC(=O)c1ccc(N)cc1 [Benzocaine hydrochloride]
- mean cell size [1]: 12.43 ± 0.056
- z-score of prototroph abundance [2]: -0.32
- z-score of subpopulation abundance [3]: -1.03
- z-score of subpopulation abundance [4]: -0.9
- z-score of subpopulation abundance [5]: 1.42
- z-score of subpopulation abundance [6]: -0.31
- z-score of subpopulation abundance [7]: 0.5
- z-score of subpopulation abundance [8]: -0.93
- z-score of subpopulation abundance [9]: -0.65
- z-score of subpopulation abundance [10]: 0.87
- z-score of subpopulation abundance [11]: 0.51
- z-score of subpopulation abundance [12]: 0
- z-score of subpopulation abundance [13]: -0.85
- z-score of subpopulation abundance [14]: -0.46
- z-score of subpopulation abundance [15]: 0.44
- z-score of subpopulation abundance [16]: 0.12
- z-score of subpopulation abundance [17]: 0.01

Structure (SMILES): Cc1[nH]cnc1CN1CCc2c(c3ccccc3n2C)C1=O [Alosetron Hydrochloride]
- mean cell size [1]: 12 ± 0.2
- z-score of prototroph abundance [2]: -0.91
- z-score of subpopulation abundance [3]: 0.38
- z-score of subpopulation abundance [4]: 0.02
- z-score of subpopulation abundance [5]: 1.4
- z-score of subpopulation abundance [6]: -0.22
- z-score of subpopulation abundance [7]: 1.07
- z-score of subpopulation abundance [8]: 0.27
- z-score of subpopulation abundance [9]: 0.69
- z-score of subpopulation abundance [10]: 0.97
- z-score of subpopulation abundance [11]: 0.96
- z-score of subpopulation abundance [12]: 0
- z-score of subpopulation abundance [13]: -0.13
- z-score of subpopulation abundance [14]: 0.08
- z-score of subpopulation abundance [15]: 0.46
- z-score of subpopulation abundance [16]: -0.03
- z-score of subpopulation abundance [17]: 1.5

Structure (SMILES): Cc1cccc(C)c1OCC(C)N (stereo unspecified) [Mexiletine HCl]
- mean cell size [1]: 12.3 ± 0.13
- z-score of prototroph abundance [2]: 0.5
- z-score of subpopulation abundance [3]: -0.98
- z-score of subpopulation abundance [4]: -0.39
- z-score of subpopulation abundance [5]: 0.62
- z-score of subpopulation abundance [6]: -0.52
- z-score of subpopulation abundance [7]: 0.44
- z-score of subpopulation abundance [8]: -0.69
- z-score of subpopulation abundance [9]: -0.64
- z-score of subpopulation abundance [10]: 0.61
- z-score of subpopulation abundance [11]: -0.36
- z-score of subpopulation abundance [12]: -0.55
- z-score of subpopulation abundance [13]: -0.19
- z-score of subpopulation abundance [14]: -1.23
- z-score of subpopulation abundance [15]: -0.49
- z-score of subpopulation abundance [16]: -0.37
- z-score of subpopulation abundance [17]: -0.35
